Measured values reported in PubChem BioAssay (NCATS).
Inconclusive results are not listed. Activity calls are given as the source filed them. Calls come from the whole dose curve; as a rule, active = well fitted curve in the direction sought with a large enough effect; inconclusive = small, poorly fitted or top-dose-only effect, or another doubt; inactive = no such curve, though single readings can be large; an effect the other way counts as inactive or inconclusive.

Each compound was assayed against Rap guanine nucleotide exchange factor 3 (Homo sapiens) (UniProt O95398) (assay: Confirmatory qHTS for antagonist of cAMP-regulated guanine nucleotide exchange factor 3 (EPAC1) (AID 1645880; note: nearly all actives have a fitted effect of over 55% in size;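 for activity, negative = inhibition: plate controls were DMSO only for no effect and full effect of the ATA control for full effect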)). Conditions: EPAC1 Rap1B-BODIPY-GDP exchange, fluorescence; activity, negative = inhibition: at 115 µM (top of the series).
Summary of the method: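 Nucleotide exchange uses 100 nM EPAC1, 250 nM RAP1B-BODIPY-GDP and 50 uM GDP, with compounds in a concentration-titration series. After 5 min at room temperature, fluorescence (480 nm ex/540 nm em) is read every 5 min for 30 min. Data are normalized to control ATA and DMSO.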
Potency is the fitted concentration of half-maximal effect.

Chain of Rap guanine nucleotide exchange factor 3 (Homo sapiens) (O95398 whole entry, looked up): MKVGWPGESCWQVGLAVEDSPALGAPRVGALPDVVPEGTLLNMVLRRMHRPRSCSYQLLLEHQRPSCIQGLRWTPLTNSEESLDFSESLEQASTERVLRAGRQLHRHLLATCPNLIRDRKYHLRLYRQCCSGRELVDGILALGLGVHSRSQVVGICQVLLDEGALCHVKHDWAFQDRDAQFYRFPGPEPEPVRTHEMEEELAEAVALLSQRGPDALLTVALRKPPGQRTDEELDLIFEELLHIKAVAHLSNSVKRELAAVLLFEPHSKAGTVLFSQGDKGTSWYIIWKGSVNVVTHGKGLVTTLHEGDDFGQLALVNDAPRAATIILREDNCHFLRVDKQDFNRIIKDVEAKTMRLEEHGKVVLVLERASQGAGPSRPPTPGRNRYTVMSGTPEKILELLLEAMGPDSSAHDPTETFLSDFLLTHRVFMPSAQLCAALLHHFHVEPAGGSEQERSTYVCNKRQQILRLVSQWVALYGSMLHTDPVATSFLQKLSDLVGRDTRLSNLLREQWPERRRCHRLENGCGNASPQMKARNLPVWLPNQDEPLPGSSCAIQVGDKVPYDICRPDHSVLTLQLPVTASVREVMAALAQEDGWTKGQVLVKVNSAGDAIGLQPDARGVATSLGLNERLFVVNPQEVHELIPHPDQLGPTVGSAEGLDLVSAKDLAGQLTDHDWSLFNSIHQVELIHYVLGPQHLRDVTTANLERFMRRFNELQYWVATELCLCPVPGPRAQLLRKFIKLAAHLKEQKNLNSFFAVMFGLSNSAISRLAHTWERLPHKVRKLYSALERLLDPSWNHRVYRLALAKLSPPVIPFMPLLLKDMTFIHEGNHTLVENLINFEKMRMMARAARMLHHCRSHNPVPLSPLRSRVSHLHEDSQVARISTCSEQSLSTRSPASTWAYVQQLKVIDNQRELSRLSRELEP

activity, negative = inhibition, inactive:
COc1cccc(C(=O)NC(=S)N2c3ccccc3CC2C)c1OC (stereo not given) -28.9%
COc1ccc(OCC(=O)OCCNC(=O)c2cccnc2)cc1 -8.34%
O=C1COc2ccc(C(=O)COC(=O)c3ccc([N+](=O)[O-])cc3Cl)cc2N1 -19.7%
Cc1cccc(C)c1Nc1nn2c(=O)c3cc4c(cc3nc2s1)OCO4 -24.3%
O=C(c1ccco1)N(Cc1cccs1)c1ccc(F)cc1 -10%
C/C(Cc1ccccc1)=N\NC(=O)c1cccnc1 -10.4%
COc1cccc2c1Oc1ncccc1N(C(=O)CCC(=O)NCc1cccc(C)c1)C2 -19.2%
CCOc1ccc2nc(S(=O)(=O)NC(=O)C3(C)CCN3C(=O)CCc3cccs3)sc2c1 (stereo not given) -11%
COc1ccc(C2c3ccsc3CCN2C(C)=O)cc1 (stereo not given) -14.9%
CCC(C)(C)NC(=O)C(c1ccccn1)N(C(=O)c1csnn1)C1CCCCC1 (stereo not given) -8.84%
O=C1CCC/C(=N/NC(=O)c2sc3ccccc3c2Cl)C1 -2.57%
CCN(CC)c1ccc2cc(C(C)=O)c(=O)oc2c1 32.7%
COC(=O)c1ccccc1NC(=O)c1nn(-c2ccc(OC)cc2)c(=O)c2c1c1ccccc1n2C -2.79%
CCOC(=O)C1=C(CC)OC(N)=C(C#N)C1c1ccc(OC)c(OC)c1OC (stereo not given) -18.5%
Cc1cccn2cc(CCNC(=O)c3ccco3)nc12 -19%
COC(=O)c1ccc2nc(-c3ccccc3)c(Cc3ccccc3C(F)(F)F)n2c1 -1.76%
Cc1cc(-c2nn(-c3ccccc3F)cc2CN2CCCC(O)C2)c(C)s1 (stereo not given) -11.8%
O=c1[nH][nH]c(-c2ccccc2O)c1C(C[N+](=O)[O-])c1ccc(Cl)cc1Cl (stereo not given) -13.1%
COc1cccc2c1OC1(C)CC2/C(=C(\C)O)C(=O)N1 (stereo not given) -9.11%
COc1ccc(S(=O)(=O)NC(CCSC)C(=O)NC2CCCCC2)cc1 (stereo not given) -8.23%
CSc1ccccc1C(=O)Nc1ccc(C)cc1C -27.2%
Cc1c2cn[nH]c(=O)c2c(C)n1-c1ccccc1 -12.9%
CCc1ccccc1N(C)S(=O)(=O)c1ccc2[nH]cc(C(=O)N3CCc4ccccc43)c(=O)c2c1 -21.7%
O=C1C2CCCN2C(c2ccccc2F)N1c1cccc(Cl)c1 (stereo not given) -6.59%
Cc1ccc(C2CC(=O)Oc3cc(C)c(Br)c(C)c32)cc1 (stereo not given) -26.9%
O=C(O)c1ccc(N/N=C/c2cccc(C(F)(F)F)c2)cc1 -28.3%
CC(=O)Nc1cc(C(=O)NCc2ccco2)ccc1Sc1ccc(C)cc1 -11.8%
COc1ccc(N(C(=O)c2ccco2)S(=O)(=O)c2cc(OC)ccc2OC)cc1 -22.3%
COc1ccc(S(=O)(=O)N2CCCCC2)cc1C(C)C -43.4%
Cc1ccccc1N=C(c1ccccc1)C1C(=O)c2ccccc2C1=O -10.9%
CSc1ccc(/C=N/NC(=O)CN2CCN(Cc3ccc(Cl)cc3)CC2)cc1 -15.7%
CCOC(=O)c1c(NC(=O)c2ccccc2OCC)sc2c1CCC(CC)C2 (stereo not given) -21.1%
CCOC(=O)C1=CCN(S(=O)(=O)c2ccc(C)cc2)C1c1cccc(Cl)c1 (stereo not given) -22.2%

Potency, active:
Cc1ccc(N=Cc2cc(Cc3ccccc3Cl)cc([N+](=O)[O-])c2O)c(O)c1 10.7 µM
O=C(O)c1ccc(/C=N/NC(=O)c2ccc(CN3c4cccc5cccc(c45)S3(=O)=O)cc2)cc1 44.7 µM
CCOc1cc(/C=C2\SC(=S)N(NS(=O)(=O)c3ccc(C)cc3)C2=O)ccc1O 19 µM
Cc1[nH][nH]c(=O)c1C(c1c(C)[nH][nH]c1=O)c1cn(Cc2cccc3ccccc23)c2ccccc12 75.7 µM
CC(=O)NNC(=O)c1sc(=S)n2c1[nH]c(=O)c1sccc12 37.9 µM
O=C(C1=C(O)C(=O)N(c2nc3ccc(Cl)cc3s2)C1c1ccco1)c1ccco1 (stereo not given) 16.9 µM
CC1(C(=O)NS(=O)(=O)c2ccc3c(c2)CCO3)CCN1C(=O)C1(c2ccc(Cl)cc2)CCC1 (stereo not given) 39.8 µM

These compounds were tested against Rap guanine nucleotide exchange factor 3 (Homo sapiens) (UniProt O95398) (assay: Confirmatory qHTS for agonist of cAMP-regulated guanine nucleotide exchange factor 3 (EPAC1) (AID 1645881; note: nearly all actives have a fitted effect of over 75% in size;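 for activation: EPAC1 catalysed release of BODIPY-GDP from Rap1B seen as fluorescence loss; 100% = effect of cAMP agonist control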)). Conditions: EPAC1 Rap1B BODIPY-GDP exchange fluorescence; series mostly up to 154 µM; activation: at the top concentration.

activation, inactive:
COc1cccc(C(=O)NC(=S)N2c3ccccc3CC2C)c1OC (stereo not given) 18.8%
COc1ccc(OCC(=O)OCCNC(=O)c2cccnc2)cc1 -0.397%
O=C1COc2ccc(C(=O)COC(=O)c3ccc([N+](=O)[O-])cc3Cl)cc2N1 10.8%
Cc1cccc(C)c1Nc1nn2c(=O)c3cc4c(cc3nc2s1)OCO4 0.827%
O=C(c1ccco1)N(Cc1cccs1)c1ccc(F)cc1 10.3%
Cc1ccc(N=Cc2cc(Cc3ccccc3Cl)cc([N+](=O)[O-])c2O)c(O)c1 10.7%
O=C(O)c1ccc(/C=N/NC(=O)c2ccc(CN3c4cccc5cccc(c45)S3(=O)=O)cc2)cc1 -2.92%
C/C(Cc1ccccc1)=N\NC(=O)c1cccnc1 2.73%
COc1cccc2c1Oc1ncccc1N(C(=O)CCC(=O)NCc1cccc(C)c1)C2 8.29%
CCOc1ccc2nc(S(=O)(=O)NC(=O)C3(C)CCN3C(=O)CCc3cccs3)sc2c1 (stereo not given) 5.07%
CCOc1cc(/C=C2\SC(=S)N(NS(=O)(=O)c3ccc(C)cc3)C2=O)ccc1O 5.74%
COc1ccc(C2c3ccsc3CCN2C(C)=O)cc1 (stereo not given) 10.3%
CCC(C)(C)NC(=O)C(c1ccccn1)N(C(=O)c1csnn1)C1CCCCC1 (stereo not given) 1.5%
O=C1CCC/C(=N/NC(=O)c2sc3ccccc3c2Cl)C1 3.9%
COC(=O)c1ccccc1NC(=O)c1nn(-c2ccc(OC)cc2)c(=O)c2c1c1ccccc1n2C 7.35%
CCOC(=O)C1=C(CC)OC(N)=C(C#N)C1c1ccc(OC)c(OC)c1OC (stereo not given) -7.14%
Cc1cccn2cc(CCNC(=O)c3ccco3)nc12 -8.12%
COC(=O)c1ccc2nc(-c3ccccc3)c(Cc3ccccc3C(F)(F)F)n2c1 -1.6%
Cc1cc(-c2nn(-c3ccccc3F)cc2CN2CCCC(O)C2)c(C)s1 (stereo not given) 0.353%
O=c1[nH][nH]c(-c2ccccc2O)c1C(C[N+](=O)[O-])c1ccc(Cl)cc1Cl (stereo not given) 8.15%
COc1cccc2c1OC1(C)CC2/C(=C(\C)O)C(=O)N1 (stereo not given) 9.04%
COc1ccc(S(=O)(=O)NC(CCSC)C(=O)NC2CCCCC2)cc1 (stereo not given) 9.22%
CSc1ccccc1C(=O)Nc1ccc(C)cc1C -14.4%
Cc1c2cn[nH]c(=O)c2c(C)n1-c1ccccc1 15.2%
Cc1[nH][nH]c(=O)c1C(c1c(C)[nH][nH]c1=O)c1cn(Cc2cccc3ccccc23)c2ccccc12 1.63%
CCc1ccccc1N(C)S(=O)(=O)c1ccc2[nH]cc(C(=O)N3CCc4ccccc43)c(=O)c2c1 -20.1%
O=C1C2CCCN2C(c2ccccc2F)N1c1cccc(Cl)c1 (stereo not given) 16.7%
CC(=O)NNC(=O)c1sc(=S)n2c1[nH]c(=O)c1sccc12 2.77%
Cc1ccc(C2CC(=O)Oc3cc(C)c(Br)c(C)c32)cc1 (stereo not given) 11.7%
O=C(O)c1ccc(N/N=C/c2cccc(C(F)(F)F)c2)cc1 -4.54%
CC(=O)Nc1cc(C(=O)NCc2ccco2)ccc1Sc1ccc(C)cc1 2.99%
O=C(C1=C(O)C(=O)N(c2nc3ccc(Cl)cc3s2)C1c1ccco1)c1ccco1 (stereo not given) -34.1%
CC1(C(=O)NS(=O)(=O)c2ccc3c(c2)CCO3)CCN1C(=O)C1(c2ccc(Cl)cc2)CCC1 (stereo not given) -0.547%
COc1ccc(N(C(=O)c2ccco2)S(=O)(=O)c2cc(OC)ccc2OC)cc1 21.5%
COc1ccc(S(=O)(=O)N2CCCCC2)cc1C(C)C -2.58%
Cc1ccccc1N=C(c1ccccc1)C1C(=O)c2ccccc2C1=O 15.7%
CSc1ccc(/C=N/NC(=O)CN2CCN(Cc3ccc(Cl)cc3)CC2)cc1 -13%
CCOC(=O)c1c(NC(=O)c2ccccc2OCC)sc2c1CCC(CC)C2 (stereo not given) 17.1%
CCOC(=O)C1=CCN(S(=O)(=O)c2ccc(C)cc2)C1c1cccc(Cl)c1 (stereo not given) 14.6%

Potency, active:
CCN(CC)c1ccc2cc(C(C)=O)c(=O)oc2c1 89.1 µM
